Structures are written as SMILES. The whole screen tested about 76,000 compounds, of which about 1,200 (1.6%) were called active. Where a call stands in place of a potency, no number is given. Roughly 4% stayed inconclusive and do not appear here. Calls follow the shape of the full dose curve. The sample as a whole holds a higher share of actives than the screen did.
Potency is read from the fitted curve at half-maximal effect.

For this experiment, the target named is Atrial natriuretic peptide receptor 1 (Homo sapiens) (UniProt P16066). The experiment can be described thus: Natriuretic polypeptide receptor (hNpr1) antagonism - Primary qHTS. Also: nearly all actives have a fitted effect of over 60% in size. To be noted: HEK293 hNpr1 GloSensor cGMP, ANP-stimulated luminescence; series mostly up to 46.3 µM. The source says: Pruritus or itch, is an irritating skin sensation that creates a need to scratch, and ranges from mildly unpleasant and passing to acute and persistent sensations. […] Conventional treatments include topical anti-inflammatory agents, anti-histamines, and emollients, which are aimed at managing the itchy sensation and not the underlying disease. The treatment of pruritus remains a diagnostic and therapeutic challenge. Neurotransmission in the spinal cord from primary pruriceptors to second order neurons is a necessary step that eventually results in the sensation of itch. At this synapse, primary pruriceptors use the neuropeptide natriuretic polypeptide B (NppB) to activate its cognate receptor Natriuretic polypeptide receptor 1 (Npr1) on second order neurons. Inhibition of this step is a new potential strategy to inhibit acute and chronic itch. In order to identify small molecular compounds that can inhibit the Npr1 receptor we developed a high-throughput assay to probe inhibition of the receptor guanylate cyclase Npr1. The assay was designed taking advantage of Promega's GloSensor[TM] technology (Fan, F. et al. 2008). It involves the expression of a cyclic guanosine monophosphate (cGMP) biosensor, comprised of a firefly luciferase variant that was coupled to the cGMP binding domain of human phosphodiesterase 5A, and loading of cells with a cell-permeable luciferase substrate to monitor cGMP production by Npr1 in real time in live cells. In detail, we generated human embryonic kidney 293 cells stably expressing the human Npr1 and the cGMP GloSensor[TM] pGS-40F. Stimulating these cells with the Npr1 agonists human NppA or NppB, luciferase-induced light production could be detected in a dose-dependent manner. We also generated HEK293 cells stably expressing human Npr2 and pGS-40F and cells only expressing pGS-40F to conduct secondary counter screens. In these cells, NppC or sodium nitroprusside were used to stimulate Npr2 or soluble guanylate cyclase which is endogenously expressed in HEK293 cells, respectively. REFERENCE F. Fan, B. F. Binkowski, B. L. Butler, P. F. Stecha, M. K. Lewis, K. V. Wood, Novel genetically encoded biosensors using firefly luciferase. ACS Chem. Biol., 2008, 3: 346-351 .
Sequence of Atrial natriuretic peptide receptor 1 (Homo sapiens) (P16066 whole entry, looked up): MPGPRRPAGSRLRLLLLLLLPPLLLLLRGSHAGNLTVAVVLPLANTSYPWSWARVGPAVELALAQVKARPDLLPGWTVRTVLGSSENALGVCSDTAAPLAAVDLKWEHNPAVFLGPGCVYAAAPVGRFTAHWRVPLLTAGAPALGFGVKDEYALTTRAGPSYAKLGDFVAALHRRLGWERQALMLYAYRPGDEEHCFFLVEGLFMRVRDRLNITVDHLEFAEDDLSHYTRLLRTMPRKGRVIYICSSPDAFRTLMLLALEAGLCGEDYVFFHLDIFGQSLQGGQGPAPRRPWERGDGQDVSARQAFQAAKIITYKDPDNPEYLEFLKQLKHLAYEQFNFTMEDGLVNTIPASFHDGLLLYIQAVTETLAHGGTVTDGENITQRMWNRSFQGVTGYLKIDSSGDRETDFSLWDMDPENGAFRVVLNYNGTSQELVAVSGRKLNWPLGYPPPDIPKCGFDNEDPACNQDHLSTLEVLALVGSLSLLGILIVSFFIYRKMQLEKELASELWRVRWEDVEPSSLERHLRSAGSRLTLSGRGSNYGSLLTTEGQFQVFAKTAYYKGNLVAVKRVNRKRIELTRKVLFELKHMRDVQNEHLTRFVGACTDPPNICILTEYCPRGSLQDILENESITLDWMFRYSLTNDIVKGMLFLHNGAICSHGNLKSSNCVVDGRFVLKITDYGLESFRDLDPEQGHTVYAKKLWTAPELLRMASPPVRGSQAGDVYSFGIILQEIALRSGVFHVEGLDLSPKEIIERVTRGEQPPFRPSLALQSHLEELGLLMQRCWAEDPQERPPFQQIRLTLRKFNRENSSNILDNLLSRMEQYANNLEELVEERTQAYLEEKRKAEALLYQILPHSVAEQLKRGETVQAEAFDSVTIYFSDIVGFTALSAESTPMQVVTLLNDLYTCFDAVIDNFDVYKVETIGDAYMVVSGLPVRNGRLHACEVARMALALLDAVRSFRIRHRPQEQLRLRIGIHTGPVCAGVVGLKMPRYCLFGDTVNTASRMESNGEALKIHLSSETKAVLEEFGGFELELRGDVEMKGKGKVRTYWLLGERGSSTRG
PROTOCOL TABLES (as described by Inglese J, Shamu CE and Guy RK. 2007) SEQUENCE No. (e.g., 1, 2, 3, etc.); […] (e.g., Cells, Incubation, Reagent, etc.); VALUE and DESCRIPTION. GLOSENSOR PROTOCOL 1. Cells. Seed 1500 HEK293 cGMP-sensor cells expressing hNpr1 per well in 4uL into Greiner 1536-well white/solid bottom high base, tissue culture-treated plates. 2. Incubation. Incubate plated cells at 37C in 5% CO2, 95% RH overnight. 3. Reagent. Add 1uL per well GloSensor reagent from Promega (2% final concentration) or CO2 independent media vehicle control to respective columns of Greiner 1536-well plates. 4. Incubation. Incubate plated cells at room temperature for 2 h, protect from light. 5. Compounds. Library compounds and A-71915 control added at 23 nL per well, transferred by Pin Tool. 6. Incubation. Incubate plated cells for 30 min. at room temperature, protect from light. 7. Detector. GloSensor baseline pre-read luminescence measured using CCD-based camera (Viewlux). 8. Compound. Add 1uL of hNppA peptide to 0.1 nM final concentration to stimulate hNpr1 or CO2 independent media as vehicle control. 9. Incubation. Incubate treated cells at room temperature for 20 min., protect from light. 10. Detector. GloSensor post-hNppA luminescence measured using CCD-based camera (Viewlux). NOTES (numbers refer to Sequence numbers above) 1. HEK293 cells expressing hNpr1 and GIP/pGS-40F grown to 85-95% confluence (48-72 h) in T175 culture flasks (CO2 independent media supplemented with 10% FBS, 1% Pen/Strep antibiotics and 1 ug/mL puromycin). Trypsinize and harvest cells from T175 culture flasks and filter through 40 um cell strainer. Cells counted with Invitrogen Countess (30,000,000 - 50,000,000 cells/flask). […]
Consider `Cc1nn(-c2ccc(C(C)C)cc2)c(C)c1[C@@H]1C=C[C@@H](NC(=S)NCC(C)C)C1`, for which the Potency is 28.2 µM (active).

For the compound `Cc1nn2c(c1-c1ccccc1Oc1ccccc1)N(C(=O)C(C)C)CCC2`, the Potency result was “inactive”.

For the compound `COc1ccccc1-c1onc(C)c1C(=O)NCc1ccc(Cl)cc1`, the Potency entry is “inactive”.

Regarding `CC1=NS(=O)(=O)N(C)C=C1C(=O)OCc1nc(-c2ccc(C)cc2)no1`, the Potency is 10 µM (active).

With `COc1ccccc1-c1onc(C)c1C(=O)NCCC(c1ccccc1)c1ccccc1`, the Potency result is “inactive”.

With `CCOc1ccccc1C(=O)NCc1nnc2cc(-c3nc(C)no3)ccn12`, the Potency result was “inactive”.

Take `COc1ccc(CC(=O)N2CCC[C@H]2c2nc(-c3ccccc3)no2)cc1`: the Potency result is “inactive”.

On to `CN(C(=O)Cc1c[nH]c2ncc(-c3cnn(C)c3)cc12)c1ccccc1`, for which the Potency result was “inactive”.

`COCC(=O)NC[C@H]1CCN(Cc2cn(C)c3ccccc23)C[C@H]1N(C)C`: the Potency entry is “inactive”.

Turning to `COc1cccc(NC(=O)Cn2c(-c3ccccc3)nc(C)cc2=O)c1`, the Potency result is “inactive”.

Consider `CC1(C(=O)NCC2CCCO2)CCCc2cnc(Nc3ccccc3)nc21` (stereo unspecified), for which the Potency entry is “inactive”.

`O=C(NCC1CC1)c1nc2c(o1)CCN(CCc1ccccc1)CC2`: the Potency entry was “inactive”.

In the case of `COc1cccc(CC(=O)N2CCCC(c3nc(-c4cccnc4)no3)CCNC(=O)CC2)c1` (stereo unspecified), the Potency result was “inactive”.

As to `COc1ccccc1Nc1cnc2ccc(-c3ccc(OC)c(OC)c3)nn12`, the Potency entry is “inactive”.

Turning to `CC(C)N1Cc2cc(C(=O)Nc3cccc4c3CCCC4)sc2C1`, the Potency entry is “inactive”.

For `N#Cc1ccc(CN2CCc3nc(C(=O)N4CCOCC4)oc3CC2)cc1`, the Potency result was “inactive”.

Regarding `CN(Cc1ccccc1)C(=O)C1(C)CCCc2cnc(Nc3cccnc3)nc21` (stereo unspecified), the Potency result was “inactive”.

In the case of `CCCc1nc(C(=O)N[C@@H]2[C@@H](Cc3ccccc3)[C@H]3OCC[C@@H]23)cs1`, the Potency result is “inactive”.

On to `C1CCC(COCCc2noc(C3CNC3)n2)C1`, for which the Potency is 12.6 µM (active).

For `COc1ccc(C(=O)N2CCCC(n3cc(-c4nc(C5CC5)no4)nn3)C2)cc1` (stereo unspecified), the Potency entry was “inactive”.

For `COC(=O)N1CCCc2nc(C)nc(-c3ccc(O)cc3)c2C1`, the Potency entry is “inactive”.

For the compound `O=C(c1ccoc1)N1CCOc2ccc(CN3CCc4ccccc4C3)cc2C1`, the Potency result was “inactive”.

Turning to `COc1ccc(-n2nc(C)c([C@@H]3C=C[C@@H](NC(=O)Nc4ccccc4)C3)c2C)cc1`, the Potency is 14.1 µM (active).

Regarding `CN(C)Cc1cn2c(=O)n(C)cc(-c3cccc(OCc4ccccc4)c3)c2n1`, the Potency entry is “inactive”.

With `COCCNc1ncccc1-c1noc([C@@H]2CCCN2Cc2ccc3c(c2)OCO3)n1`, the Potency entry was “inactive”.

On to `O=C(NC1CCCC1)N1CCC(Oc2ccc(-c3noc(C4CC4)n3)cc2)C1` (stereo unspecified), for which the Potency was 8.91 µM (active).

As for `O=C(C1CC1)N1CCC2(CC1)C(=O)NCN2Cc1ccc(Cl)cc1`, the Potency result is “inactive”.

`COc1ccc(-c2noc(CC3CCN(C(=O)Cc4ccccc4)CC3)n2)cc1`: the Potency was 11.2 µM (active).

In the case of `O=C(c1ccncc1)N1CCC(Oc2ccccc2)C1` (stereo unspecified), the Potency result is “inactive”.

For the compound `COc1cccc(-c2noc(CC3CCN(C(=O)c4ccc(F)cc4)CC3)n2)c1`, the Potency was 5.62 µM (active).

Turning to `O=C(c1cccc(F)c1)N1CCOC[C@H](Oc2ccc(C(F)(F)F)cc2)C1`, the Potency was 28.2 µM (active).

Values taken from PubChem BioAssay AID1347048 (National Center for Advancing Translational Sciences (NCATS), 2019).
